# Laboratory results reported in the supplement of paper PMC3334620.
# The full ranking holds about 33,000 sequences; the median of “E-score (-0.5 to 0.5)” is about -0.0059, and the highest 2% start at about 0.26. This excerpt belongs to a sample that is enriched for the highest values.
# Target: T1, Cin5 (UniProt P40917)
# T1 sequence: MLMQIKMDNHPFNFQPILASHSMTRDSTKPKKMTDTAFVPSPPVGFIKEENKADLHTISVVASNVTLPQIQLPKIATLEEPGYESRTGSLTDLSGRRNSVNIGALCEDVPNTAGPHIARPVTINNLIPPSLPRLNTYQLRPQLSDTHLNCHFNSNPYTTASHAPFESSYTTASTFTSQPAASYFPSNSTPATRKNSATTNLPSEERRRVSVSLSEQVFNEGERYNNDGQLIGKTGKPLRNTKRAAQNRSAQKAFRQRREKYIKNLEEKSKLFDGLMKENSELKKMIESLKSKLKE
# Experiment: PBM E-score (8-mer binding enrichment) (E-score (-0.5 to 0.5)); higher = stronger / more preferred TF binding
# Settings: protein concentration: 100 nM; construct: GST-full length
# Procedure: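 Universal 'all 10-mer' protein binding microarrays (Agilent AMADID 015681) probed with GST-tagged S. cerevisiae TFs (full-length or DBD) made by in vitro transcription/translation (PURExpress), about 100-200 nM. Bound TF was detected with fluorescent anti-GST. Each ungapped 8-mer (which stands for itself and its reverse complement) is scored by the PBM enrichment score (E-score), a modified Wilcoxon-Mann-Whitney statistic from -0.5 to +0.5, computed with the Universal PBM Analysis Suite. Scale: above 0.35 generally sequence-specific binding.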
row,Sequence,PBM E-score
1,CTATAAAA,-0.0202
2,AGCTTACA,0.351
3,AAAAGTTT,0.00197
4,GTATAAAC,0.26
5,CAGTAATA,0.254
6,AGTAAGTA,0.227
7,GGTAACCA,-0.151
8,AAACAATA,0.287
9,ACGCAAAT,-0.0291
10,ACAAGTAT,0.221
11,ACTCTTGC,-0.108
12,ACTATTAT,0.137
13,ACAATAAA,0.162
14,AAACATGG,0.0681
15,AACAATAC,0.187
16,CGAGATAA,0.255
17,GTAAGCCA,0.264
18,CGGTTGCA,-0.146
19,ATGTGGTG,0.114
20,CACGTAAA,-0.0217
21,AGCTGTTC,-0.0725
22,AAATGTAC,0.19
23,GTATATAA,0.222
24,AATTACAG,0.107
25,ACGCACTA,0.0242

row,Sequence,PBM E-score
1,AGTGATTA,0.275
2,ATAGGCAA,0.157
3,ATGGACAG,-0.15
4,GGCCCAAC,-0.0745
5,TATGCTCA,0.132
6,CCTACAGG,-0.33
7,TTAGATAA,0.32
8,AAATGTAT,0.276
9,AGTGCTTA,0.199
10,ATATGATG,0.158
11,GAGGTGCA,-0.0183
12,CAATATCC,0.116
13,ATAGACGC,0.122
14,GGTAAGAA,0.011
15,CCGAATTA,0.0794
16,AATCCTAA,0.0229
17,CGATTTAG,0.182
18,AAATATTG,0.222
19,ACTATAGT,0.174
20,AATCGAGA,0.171
21,GTACTCGA,0.0237
22,AGGGATTA,0.0341
23,CTGATGTA,0.266
24,AATGCTGA,0.118
25,ACGTTTCG,-0.0249

row,Sequence,PBM E-score
1,ATAAAGTC,0.113
2,ATAAATTC,0.0845
3,GGCCAGAC,-0.24
4,CTACTTCA,-0.0153
5,GAGGGCCC,-0.254
6,GATCCCAA,-0.0221
7,CTGTAGCA,-0.13
8,GGCATCTA,-0.0103
9,GCGTAAGC,0.227
10,GTTATGTA,0.276
11,CAGATCGG,-0.0356
12,CAACCGCC,-0.126
13,CCCCTCGA,0.0859
14,GTAGACCA,-0.101
15,AAGGTTAA,0.0178
16,CTATTACC,-0.0809
17,CCTGCAGC,-0.0691
18,ACCGCGCA,0.151
19,CCCCATAA,0.00568
20,GCCGCTAC,-0.0553
21,GATATGTA,0.189
22,AACATACG,0.171
23,ATGATATG,0.289
24,ATAAATAC,0.279
25,TATAGATA,0.176

row,Sequence,PBM E-score
1,TCCTCGAA,0.043
2,CTGCTTAC,0.402
3,CTGATTTA,0.0451
4,AGAGATCT,-0.171
5,AACAAATA,0.278
6,ATAGATAC,0.224
7,GAAAAATA,0.158
8,GATCGTTA,0.0193
9,ATCCGGAC,-0.149
10,CTCGCTGA,-0.0383
11,ATAAGCGA,0.267
12,ATTATGCG,0.338
13,CACCCAGG,-0.237
14,ATATTACG,0.376
15,ATACCTAC,0.046
16,CGAATGAC,0.275
17,CGTGTTGC,-0.119
18,CCTCGGGA,-0.13
19,GATAGATA,0.0426
20,ATTAATCC,0.18
21,ATAAGCGC,0.188
22,GAACGTAC,-0.115
23,CTTATACA,0.0656
24,ATTATCCG,0.289
25,CGGTTTGA,-0.0691

row,Sequence,PBM E-score
1,ATAGTAAT,0.358
2,AATCTACC,0.138
3,GAATAATA,0.291
4,GGCTGCAA,-0.0216
5,AAACCGCG,0.265
6,CCGCGGAG,0.0845
7,GGATCAAA,0.0839
8,ATCTAGAC,-0.125
9,ATCAATTC,0.044
10,GAATGATC,-0.046
11,TTCCTAAA,-0.157
12,CCTATCCG,-0.0857
13,GAAATTAA,0.273
14,AGGGAGAC,-0.0805
15,ACGCATAA,0.0967
16,ATATACTA,0.318
17,CGTATTTA,0.308
18,GACCACTA,0.171
19,TATCGATA,0.0449
20,GATATGGA,0.244
21,GTCAGCAA,0.267
22,AAACTAAA,0.199
23,AACAATAT,0.345
24,CTTCGCCA,-0.137
25,AGTTGAAA,-0.0098

row,Sequence,PBM E-score
1,GGTCCGCA,-0.0684
2,ACTAAGCG,0.149
3,AAATAAGT,0.12
4,GCTTAATA,0.207
5,ATTGCTTG,0.177
6,GAGCGGAC,-0.251
7,ATGACGCA,0.195
8,GCACCGGC,-0.178
9,ACTATTCG,0.224
10,AGTTGAAG,-0.00489
11,TAACCAAA,0.175
12,CGGTAACG,-0.0557
13,ACCAATGC,0.0593
14,CGCCCCAC,0.131
15,ATGCTTAG,0.313
16,GCATAAGA,0.0468
17,CGTGCTGA,0.0279
18,ATTGAGTC,0.103
19,ATCATTTA,0.226
20,AAGTAATC,0.339
21,ATAATAAC,0.206
22,AACGCCAA,-0.0074
23,GTCATATA,0.168
24,ACAGTTGG,0.016
25,ACTTAACA,0.0535

row,Sequence,PBM E-score
1,GTATGATA,0.275
2,TAGTATCA,0.296
3,AAAGAAAA,0.112
4,AATATTCA,0.24
5,CGGCCAAG,-0.069
6,CAGACGAA,0.286
7,ACAACCAC,0.0998
8,AATGAAAC,0.169
9,GCTATGTA,-0.0403
10,ATAATCGC,0.187
11,GGCTGTAA,-0.129
12,ACTATAAA,0.146
13,CTATGATA,0.116
14,CATTAATA,0.187
15,AATGGAAC,0.103
16,CCAGTCCG,-0.296
17,GGGCGAAA,0.0331
18,GAATATTA,0.274
19,AGGCTAAT,0.0863
20,ATGATGTC,0.233
21,CTATACAA,0.00862
22,AGTATATG,0.183
